Bim-Bcl-W: inhibitors of Bim binding to Bcl-W, primary screen, biochemical, multiplexed, bead-based flow cytometry | Bcl-2-like protein 2 (Homo sapiens), Q92843 | Bim peptide-Bcl-W binding | inhibition, % at 10 µM | 190,000 compounds, 0.02% hits;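 further: higher means less fluorescent Bim peptide bound to Bcl-W beads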
Bfl-1 Bim block: inhibitors of Bim binding to Bfl-1, primary screen, biochemical, multiplexed, bead-based flow cytometry; Bim-Bfl-1 binding inhibition; inhibition, % at 10 µM; 190,000 compounds, 0.12% hits; AID 1008, 2008
Bim-Bcl-B: inhibitors of Bim-Bcl-B binding, primary screen, biochemical, multiplexed, human Bcl-2 family; Bcl-2-like protein 10 (Homo sapiens), Q9HD36; bead-based flow cytometry, Bim peptide-Bcl-B binding; inhibition, % at 10 µM; 190,000 compounds, 0.073% hits; AID 951, 2007
Target sequence (Q9HD36 whole entry, looked up): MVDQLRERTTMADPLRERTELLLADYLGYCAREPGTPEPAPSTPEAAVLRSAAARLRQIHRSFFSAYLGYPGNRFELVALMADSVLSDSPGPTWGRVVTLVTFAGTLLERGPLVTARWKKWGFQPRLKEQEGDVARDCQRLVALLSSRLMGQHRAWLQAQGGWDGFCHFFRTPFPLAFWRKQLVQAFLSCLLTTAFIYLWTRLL
Bim-Bcl-XL: inhibitors of Bim-Bcl-XL binding, primary screen, biochemical, multiplexed, bead flow cytometry, human Bcl-XL; inhibition, % at 10 µM; Bim peptide-Bcl-XL binding, fluorescence; Bcl-2-like protein 1 (Homo sapiens), Q07817; 190,000 compounds, 0.04% hits
Target sequence (Q07817 whole entry, looked up): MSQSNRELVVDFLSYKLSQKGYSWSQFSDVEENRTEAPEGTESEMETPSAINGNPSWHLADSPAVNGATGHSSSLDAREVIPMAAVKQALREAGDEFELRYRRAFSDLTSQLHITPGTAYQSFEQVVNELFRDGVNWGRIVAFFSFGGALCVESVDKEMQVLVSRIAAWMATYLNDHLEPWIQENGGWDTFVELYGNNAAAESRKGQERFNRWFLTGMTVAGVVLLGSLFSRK
Phagocytosis inh: inhibitors of macrophage phagocytosis, primary screen, imaging, J774A.1 cells, IgG beads; inhibition, % at 5 µM; 110,000 compounds, 0.07% hits; AID 1029, 2008; J774A.1 macrophage IgG-bead phagocytosis;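 active means inhibition above the mean of the plate negative controls plus 5 SD, cut at about 13% in these data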;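 further: phagocytic index as fraction of beads internalized from green versus red external bead signal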
Bcl-2 Bim block: inhibitors of Bim-Bcl-2 binding, primary screen, biochemical, multiplexed, human Bcl-2 family | inhibition, % at 10 µM | Bead-based flow cytometry, Bim peptide-Bcl-2 binding | 190,000 compounds, 0.06% hits; in the data active means inhibition above about 40%
Target sequence (P10415 whole entry, looked up): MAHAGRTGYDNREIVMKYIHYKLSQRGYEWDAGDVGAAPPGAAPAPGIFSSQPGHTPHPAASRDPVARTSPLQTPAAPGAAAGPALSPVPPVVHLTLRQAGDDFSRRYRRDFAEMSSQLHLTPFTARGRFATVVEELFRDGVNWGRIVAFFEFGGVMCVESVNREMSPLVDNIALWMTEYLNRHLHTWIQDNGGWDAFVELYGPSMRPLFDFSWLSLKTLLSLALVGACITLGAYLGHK
Large screens that a line does not name were inactive; [ ] = dose if it differs, or a comment. Compounds with a hit are over-represented: about 0.23% of the library has one in this group of screens. Unless noted, no stated cut-off is given here; in the data, active means inhibition above about 40%.

COc1ccccc1Cn1nnc2c(=O)[nH]c(C3CCN(C(=O)c4ccc(C)cc4)CC3)nc21	Bim-Bcl-B 50 (no result: Phagocytosis inh)
O=C(COC(=O)c1ccc(O)cc1)Nc1ccc(Cl)cc1	none (no result: Phagocytosis inh)
Cc1ccc(S(=O)(=O)/N=C2/C=C(Sc3ncn[nH]3)C(=O)c3ccccc32)cc1	Bfl-1 Bim block 62
CC1CCC(N(CCCN)Cc2ccco2)CC1C (stereo unspecified)	none (no result: Phagocytosis inh)
CC(=O)c1cn(-c2ccc(Cl)cc2)c(=O)n(Cc2ccc(F)cc2)c1=O	none (no result: Phagocytosis inh)
c1ccc(Cc2nnc(-c3ccccc3)o2)cc1	none
CCOC(=O)C1=C(O)/C(=C\c2ccc(OC)c(OC)c2)N=C1C	none (no result: Phagocytosis inh)
O=C(Nc1cccc(F)c1)NC1(C(=O)N2CCOCC2)CCCCC1	none (no result: Phagocytosis inh)
COC(=O)c1ccc(C2Nc3cccc4cccc(c34)N2)cc1	none (no result: Phagocytosis inh)
CC(C)(C)C1CCC(=NNC(=O)c2cc3c(s2)CCCC3)CC1 (stereo unspecified)	Bim-Bcl-W 41, Bfl-1 Bim block 44, Bim-Bcl-XL 43
C/C(=N\NC(=O)COc1ccc(C(C)(C)C)cc1)c1ccc2c(c1)OCCO2	Bim-Bcl-W 48, Bim-Bcl-B 88, Bcl-2 Bim block 85 (no result: Phagocytosis inh)
CCOc1cc(/C=C2/N=C(C)C(C(=O)OC)=C2O)ccc1O	Bim-Bcl-W 59, Bfl-1 Bim block 58, Bim-Bcl-B 44, Bcl-2 Bim block 59 (no result: Phagocytosis inh)
COc1ccc(-c2noc(COc3ccc4c(c3)OCO4)n2)cc1OC	Bcl-2 Bim block 85 (no result: Bfl-1 Bim block, Bim-Bcl-B)
CN(c1ccc(C(=O)Nc2ccccc2C(F)(F)F)cc1)S(C)(=O)=O	Phagocytosis inh 54
O=C(CNC(=O)c1ccco1)NCC(=O)OCc1ccccc1Br	Bcl-2 Bim block 89 (no result: Bfl-1 Bim block, Bim-Bcl-B)
CCOc1ccc2c(c1)-c1c(ssc1=S)C(C)(C)N2C(=O)c1ccco1	Phagocytosis inh 91[artifact]
COc1ccc(N2CCN(C(=O)c3cc(=O)[nH]c4ccccc34)CC2)cc1	Bfl-1 Bim block 58, Bim-Bcl-B 74, Bcl-2 Bim block 80 (no result: Phagocytosis inh)
O=C(OCc1cnc(Cl)s1)c1cccc(Cl)c1Cl	Bfl-1 Bim block 51, Bim-Bcl-B 70, Bcl-2 Bim block 76
Cc1ccc(C)c(/C=C/C(=O)c2ccccc(=O)c2O)c1	Bfl-1 Bim block 41
CN1CCN(C2=C(Cl)C(=O)C(c3cnc(N4CCCCC4)s3)=C(Cl)C2=O)CC1	Bfl-1 Bim block 54, Bim-Bcl-B 58, Bcl-2 Bim block 44 (no result: Phagocytosis inh)
CC(=O)/C(=C/c1ccc(N(C)C)cc1)C(=O)c1ccccc1	Phagocytosis inh 26[artifact]
CN(c1ccc(C(=O)Nc2ccccc2C(=O)N2CCCC2)cc1)S(C)(=O)=O	none
CNC(=S)N/N=C/C1=CCC2CC1C2(C)C (stereo unspecified)	Bfl-1 Bim block 52, Bim-Bcl-B 65, Bcl-2 Bim block 69
CSc1n[nH]c2nc3c(c(=O)n12)C1(CCCC1)Cc1ccccc1-3	Bfl-1 Bim block 44, Bim-Bcl-XL 40
Cc1c(N=C2C=CC(=O)c3ccccc32)c(=O)n(-c2ccccc2)n1C	Bfl-1 Bim block 53 (no result: Phagocytosis inh)
COc1cccc(NC(=O)CSc2nncn2N)c1	Bfl-1 Bim block 41
Cc1ccc(-c2nnc(Cc3ccc(Cl)cc3)o2)cc1	Bfl-1 Bim block 67, Bim-Bcl-B 87, Bcl-2 Bim block 92
Cc1cc(C)nc(SCc2cc(=O)c(OC(=O)c3ccc(Cl)c([N+](=O)[O-])c3)co2)n1	Bim-Bcl-XL 52
COCCN(C(=S)Nc1cccc(C)c1)C(C)c1cccnc1 (stereo unspecified)	none (no result: Phagocytosis inh)
CCOc1c(Cl)cc(CNc2ccc(N3CCCC3)cc2)cc1OC	Bfl-1 Bim block 41 (no result: Phagocytosis inh)
Cc1nonc1NC(=O)CSc1nnc(-c2ccoc2C)n1C	Bfl-1 Bim block 44, Bim-Bcl-XL 43
COc1cccc(CNC23CC4CC(CC(C4)C2)C3)c1OCc1ccccc1	none (no result: Phagocytosis inh)
Cc1ccc(/C=C/C(=O)c2ccccc(=O)c2O)c(C)c1	none
Cc1ccc(S(=O)(=O)/N=C2/C=C(Sc3ncn[nH]3)C(=O)c3ccccc32)c(C)c1	Bfl-1 Bim block 69
COc1ccc2c(c1)-c1c(ssc1=S)C(C)(C)N2C(=O)CSC1=NCCS1	none
CCc1ccc(OCC(=O)N/N=C(\C)c2ccc3c(c2)OCCO3)cc1	none
C(=N\Nc1ccccn1)/c1ccc2c(c1)OCCO2	none (no result: Phagocytosis inh)
Cc1ccc(NC(=O)CSc2nnc(C(F)(F)F)n2C)cc1[N+](=O)[O-]	none
COc1cc(C(=O)OCCCN=C2NS(=O)(=O)c3ccccc32)cc(OC)c1OC	none (no result: Phagocytosis inh)
O=C(/C=C/c1ccccc1Cl)c1ccccc(=O)c1O	Bfl-1 Bim block 54, Bcl-2 Bim block 42
COc1ccccc1Cn1nnc2c(=O)[nH]c(C3CCN(C(=O)c4ccc(F)cc4)CC3)nc21	Bim-Bcl-B 57 (no result: Phagocytosis inh)
CN(C)S(=O)(=O)c1cccc(-c2nn(-c3ccccc3)cc2/C=C(\C#N)c2nc3ccccc3[nH]2)c1	none
COc1ccc(-c2noc(COc3ccc4c(c3)OCO4)n2)cc1	none
CCC(C)(C)c1ccc(OCCCC[n+]2cccc(C)c2)c(C(C)(C)CC)c1	none (no result: Phagocytosis inh)
CCOC(=O)C1CCCN(c2ncnc3c2cnn3-c2cccc(C)c2)C1 (stereo unspecified)	Bfl-1 Bim block 47, Bim-Bcl-XL 46
CC1(C)C2CC=C(/C=N/NC(=S)NCCc3ccccc3)C1C2 (stereo unspecified)	none (no result: Phagocytosis inh)
O=C(/C=C/c1ccccc1Cl)c1cccnc1	none
O=c1oc2ccccc2c2c1nnn2CCO	none (no result: Phagocytosis inh)
CCCN1C(=O)/C(=C\C=C2/Sc3ccccc3N2CC)SC1=S	none (no result: Phagocytosis inh)
CN(C)S(=O)(=O)N(CC(=O)Nc1ccccc1C(F)(F)F)c1ccccc1	Bcl-2 Bim block 86 (no result: Bfl-1 Bim block, Bim-Bcl-B)
CN(C)S(=O)(=O)c1cccc(-c2nn(-c3ccccc3)cc2/C=C2\SC(=S)NC2=O)c1	Bfl-1 Bim block 41, Bim-Bcl-B 55, Bim-Bcl-XL 43
O=C(C1CCC(Cn2c(=S)[nH]c3ccccc3c2=O)CC1)N1CCN(c2ccccn2)CC1 (stereo unspecified)	Bim-Bcl-B 52 (no result: Phagocytosis inh)
COc1cc(C2Nc3cccc4cccc(c34)N2)ccc1OC(C)=O	Bfl-1 Bim block 43
COc1cccc(NC(=O)CSc2nncn2-c2ccccn2)c1	none
COc1cc(C2Nc3cccc4cccc(c34)N2)cc(OC)c1O	Bim-Bcl-W 42, Bfl-1 Bim block 57 (no result: Phagocytosis inh)
CCN1C(=O)/C(=C/C=C2\C=CN(CC)c3ccccc32)SC1=S	Bfl-1 Bim block 50
S=C(NC1CCCCC1)N(CCc1ccccc1)CCc1ccccc1	Phagocytosis inh 71[artifact]
CSc1ccccc1NC(=O)CN(c1ccccc1)S(=O)(=O)N(C)C	none
OCCN(Cc1ccccc1)C(=S)NC1CCCCC1	none (no result: Phagocytosis inh)
Cn1c(=O)c(=O)n(C)c2cc(S(=O)(=O)NCCOc3ccccc3Cl)ccc21	none (no result: Phagocytosis inh)
